Bioassay records (PubChem)
TrxR1 inh – qHTS Assay for Inhibitors of Mammalian Selenoprotein Thioredoxin Reductase 1 (TrxR1): qHTS. Potency, µM (titrated, usually from 114 µM), for the others: top-dose activity change, negative = inhibition, most hits filed as inhibitors. 390,000 tested, 1% active. recombinant rTrxR1, NADPH fluorescence consumption, selenite substrate. Thioredoxin reductase 1, cytoplasmic (Rattus norvegicus), O89049. AID 588453, 2011; also: nearly all actives have a fitted effect of over 65% in size
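Rat TrxR1 (90 nM in the dispensed reagent) was pre-reduced with 400 uM NADPH for 5 min at room temperature, then incubated with compound for 15 min. After 400 uM selenite was added, NADPH fluorescence (Ex 340/Em 450 nm) was followed for 8 min.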
Sfp inh – qHTS Assay for Inhibitors of Bacillus subtilis Sfp phosphopantetheinyl transferase (PPTase); 310,000 tested, 3.5% active; AID 1490, 2009; Biochemical Sfp PPTase activity, qHTS; Potency, µM, inactives show largest response in the series, negative = inhibition, hits mostly inhibitors; 4'-phosphopantetheinyl transferase ffp (Bacillus subtilis), Q9F4F7;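 also: the enzyme is Sfp with the accession as filed and its product quenches rhodamine fluorescence; 0% = enzyme reaction without inhibitor and -100% = no enzyme wells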
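Fluorescence-quenching assay with 15 nM Sfp, 5 uM rhodamine-CoA and 12.5 uM BHQ-2-labelled ybbR peptide in pH 7.6 Hepes/MgCl2 buffer. Enzyme was pre-incubated with compound for 15 min at room temperature. Rate was taken from the 30-min fluorescence change (525/598 nm).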
VDR inhibitor – Inhibitors of the vitamin D receptor (VDR): qHTS. VDR-SRC2-3 peptide fluorescence polarization, 2 h. Potency, µM, for the others: max response, negative = inhibition, most hits filed as inhibitors. 400,000 tested, 0.93% active. AID 504847, 2011
Target sequence (P11473 whole entry, looked up): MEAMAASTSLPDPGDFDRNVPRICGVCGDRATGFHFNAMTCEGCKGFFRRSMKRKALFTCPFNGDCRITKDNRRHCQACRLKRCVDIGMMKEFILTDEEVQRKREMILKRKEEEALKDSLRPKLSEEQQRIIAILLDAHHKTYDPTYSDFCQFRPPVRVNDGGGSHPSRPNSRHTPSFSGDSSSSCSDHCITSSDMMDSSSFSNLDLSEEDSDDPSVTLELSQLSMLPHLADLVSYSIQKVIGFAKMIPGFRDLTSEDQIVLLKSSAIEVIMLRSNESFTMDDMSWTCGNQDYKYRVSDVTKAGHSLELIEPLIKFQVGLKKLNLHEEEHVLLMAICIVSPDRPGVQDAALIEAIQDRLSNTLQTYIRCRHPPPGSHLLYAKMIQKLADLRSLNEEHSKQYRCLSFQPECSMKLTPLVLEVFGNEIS
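FP read-out; VDR + SRC2-3 coactivator peptide; 23 nl compound by pintool; 2 h RT incubation; reagents held at 4 deg C, protected from light.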
TrxR1 substrate – qHTS Assay for Substrates of Mammalian Selenoprotein Thioredoxin Reductase 1 (TrxR1): qHTS; AID 588456, 2011; Thioredoxin reductase 1, cytoplasmic (Rattus norvegicus), O89049; purified TrxR1 substrate turnover, NADPH consumption readout; 390,000 tested, 0.01% active; Potency, µM (top dose mostly 114 µM), for inactives: top-dose activity change, negative = substrate turnover; also: nearly all actives have a fitted effect of over 50% in size
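Rat TrxR1, dispensed at 90 nM, was prereduced with 400 uM NADPH (final) for 5 min at ~22 deg C, then incubated with compound 15 min before 400 uM selenite. A first-read NADPH fluorescence drop versus no-compound background flagged substrates.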
mIDH1 inhibitor – qHTS for Inhibitors of mutant isocitrate dehydrogenase 1 (IDH1): qHTS; IDH1-R132H enzyme, NADPH consumption, diaphorase/resazurin fluorescence; 390,000 tested, 0.093% active; Isocitrate dehydrogenase [NADP] cytoplasmic (Homo sapiens), O75874; Potency, µM (doses to about 76.6 µM), without a hit: at the top dose activity change, negative = inhibition, most hits filed as inhibitors; AID 602179, 2012; also: nearly all actives have a fitted effect of over 65% in size
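IDH1-R132H (0.5 ug/mL) preincubated 30 min with compound, then NADPH (0.016 mM) and alpha-KG (2 mM) added; 80 min at RT, pH 7.5. Remaining NADPH coupled via diaphorase/resazurin to fluorescence (540/590 nm); concentration-response curves normalized to no-enzyme control.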
PLK1 PBD block – qHTS for Inhibitors of PLK1-PDB (polo-like kinase 1 - polo-box domain): Primary Screen | Plk1 PBD binding of FITC phosphopeptide, fluorescence polarization | AID 720504, 2013 | 360,000 tested, 2.8% active | Potency, µM, without a hit: max response, negative = inhibition, most hits filed as inhibitors | Serine/threonine-protein kinase PLK1 (Homo sapiens), P53350; also: series mostly up to about 57 µM; nearly all actives have a fitted effect of over 65% in size
An asterisk follows results filed as active; [ ] = dose if it differs, or a comment. A selection: hits, their analogues and other compounds. The true share with any hit is near 5.2%. Calls follow the shape of the dose curve; as a rule, active = well fitted curve in the direction sought with a large enough effect; inconclusive = small, poorly fitted or top-dose-only effect, or another doubt; inactive = no such curve, though single readings can be large; an effect the other way counts as inactive or inconclusive. Unless noted, % is scaled to controls: 0 for no effect and ±100 for the full control effect; potency is read from the fitted curve at half-maximal effect.

`Nc1ncnc2c1ncn2[C@@H]1O[C@H](CNCc2ccccc2)[C@@H](O)[C@H]1O` gave TrxR1 inh 13%, VDR inhibitor -1%, TrxR1 substrate -3%, mIDH1 inhibitor 7%[38.3 µM] and PLK1 PBD block -14%.
C=CC(C1=CC(=O)C(OC)=CC1=O)c1ccccc1 (stereo not drawn) was read as Sfp inh -94% and VDR inhibitor 8.9µM*.
Screening COc1cc(/C=N/Nc2nncn2N)ccc1OCc1c(C)no[n+]1[O-] returned TrxR1 inh 19%, Sfp inh 71µM*, VDR inhibitor 1%, TrxR1 substrate -10%, mIDH1 inhibitor 21% and PLK1 PBD block 2%.
O=S(=O)(NCCSc1nc2ccccc2o1)c1ccccc1 was read as TrxR1 inh 11%[57.1 µM], Sfp inh -5%, VDR inhibitor -18%, TrxR1 substrate -7%[57.1 µM], mIDH1 inhibitor 0% and PLK1 PBD block 8.4µM*.
For CC(=O)N1c2nc(C(C)C)nn2C2(CCCCC2)[C@@H]2CCCC[C@@H]21 the results were TrxR1 inh 46%, VDR inhibitor 2%, TrxR1 substrate 10% and mIDH1 inhibitor -5%.
`COc1ccc(OC)c2c(=S)c3ccccc3[nH]c12` gave Sfp inh 56µM* and VDR inhibitor 4.5µM*.
Screening CN(Cc1ccco1)c1ccnc(-c2ccccc2C(F)(F)F)n1 returned Sfp inh -7% and VDR inhibitor 45µM*.
For Cc1nn(C(=O)CCCn2cc([N+](=O)[O-])cn2)c(C)c1Cl the results were TrxR1 inh 19%[57.1 µM], Sfp inh 6%, VDR inhibitor -8%, TrxR1 substrate 3%[57.1 µM], mIDH1 inhibitor 10% and PLK1 PBD block 21µM*.
For COc1cc(C/C=C/c2ccccc2)c(OC)cc1O the results were Sfp inh -40% and VDR inhibitor 50µM*.
Screening Cc1nnc(NC(=O)C2CCN(C(=O)c3ccco3)CC2)s1 returned TrxR1 inh 22%, Sfp inh 1%, VDR inhibitor -4%, TrxR1 substrate 1%, mIDH1 inhibitor 13% and PLK1 PBD block -26%.
For Cn1c(COc2ccccc2)nnc1SCC(=O)Nc1nnc(C2CC2)s1 the results were TrxR1 inh -10%, VDR inhibitor -17%, TrxR1 substrate -11%, mIDH1 inhibitor -2% and PLK1 PBD block 30µM*.
For O=C(N/N=C/c1ccccc1)c1ccco1 the results were TrxR1 inh -14%[57.1 µM], Sfp inh 19%, VDR inhibitor 7%, TrxR1 substrate -7%[57.1 µM], mIDH1 inhibitor 3% and PLK1 PBD block 4%.
For O=C1CCCC(=O)C1C1c2ccccc2CCN1C(=O)CCl (stereo not drawn) the results were TrxR1 inh -12%[57.1 µM], Sfp inh 4%, VDR inhibitor 12%, TrxR1 substrate 12%[57.1 µM], mIDH1 inhibitor 3% and PLK1 PBD block -10%.
CCCCN1C(=O)C(CC(=O)NC(c2ccccc2)c2ccccc2)CC(C(=O)N2CCCCCC2)=C1C (stereo not drawn) was read as PLK1 PBD block 0%.
Screening O=C(O)CCn1nnc(-c2ccccc2)n1 returned TrxR1 inh 13%[57.1 µM], Sfp inh 18%, VDR inhibitor -27%, TrxR1 substrate 1%[57.1 µM], mIDH1 inhibitor 1% and PLK1 PBD block 21µM*.
For CCOC(=O)C(NC(=O)c1cccc(Cl)c1)(Nc1sc2c(c1C(N)=O)CCC2)C(F)(F)F (stereo not drawn) the results were TrxR1 inh inconclusive, Sfp inh -26%, VDR inhibitor -18%, TrxR1 substrate 1%, mIDH1 inhibitor 1% and PLK1 PBD block 27µM*.
`COC(=O)c1sc(N2C(=O)C(O)=C(C(=O)c3ccc(C)o3)C2c2ccc(F)cc2)nc1C` (stereo not drawn) gave TrxR1 inh inconclusive, Sfp inh inconclusive, VDR inhibitor -8%, TrxR1 substrate -16%, mIDH1 inhibitor 0% and PLK1 PBD block inconclusive.
`COc1ccc(Cn2c(C(=O)O)c(CNC3CCCCCC3)c3ccc(OC)cc32)cc1` gave TrxR1 inh -4%, VDR inhibitor 1%, TrxR1 substrate 2% and mIDH1 inhibitor 16%.
For CC(C)(C)c1cc(O)c(C(C)(C)C)cc1O the results were Sfp inh -13% and VDR inhibitor 28µM*.
For COc1cc(/C=C2/C(=N)N3C(=NC2=O)SN=C3S(=O)(=O)C(C)C)ccc1OC(=O)c1ccco1 the results were TrxR1 inh inconclusive, Sfp inh -2%, VDR inhibitor inconclusive, TrxR1 substrate -14%, mIDH1 inhibitor -13% and PLK1 PBD block 21µM*.
FC(F)(F)c1ccc(-c2cccc3c2C2CC3CCN2Cc2ccc3c(c2)OCO3)cc1 (stereo not drawn) was read as PLK1 PBD block 0%.
`O=C(O)Cc1sc(NCc2ccco2)nc1-c1ccccc1` gave TrxR1 inh 14%[57.1 µM], Sfp inh 25µM*, VDR inhibitor 6%, TrxR1 substrate 12%[57.1 µM], mIDH1 inhibitor 6% and PLK1 PBD block inconclusive.
`COCCNC(=O)C1(C(F)(F)F)C/C(=C\Cc2ccccc2)CCCO1` (stereo not drawn) gave TrxR1 inh -10%, Sfp inh -3%, VDR inhibitor -1% and TrxR1 substrate -3%.
